AHR act – activates the human aryl hydrocarbon receptor | P35869 | AHR-responsive luciferase reporter cells, luminescence | activation, % at 5 µM | 320,000 tested, 2.5% active; in the data active = activation above about 47%;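 note: 0% = vehicle wells and 100% = reference agonist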
HSP90 refold inh – HSP90 refolding inhibition in rabbit reticulocyte lysate. luciferase refolding luminescence, 3 h. inhibition, % at 5.6 µM. 290,000 tested, 0.91% active;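 active = inhibition above the screen-wide mean plus 3 SD, computed separately per campaign, cut at about 16% in these data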;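 note: 0% = DMSO wells and 100% = 60 µM geldanamycin wells; inhibitors lower the luminescence because luciferase stays unfolded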
HSF1 activator – increases HSF-1 driven luciferase reporter signal. NIH3T3-HGL HSF-1 luciferase reporter, MG132, 8 h; 100% = twice DMSO control signal. 300,000 tested, 1.7% active. activation, % at 9 µM;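 active = mean replicate activation of at least 50% with a set share of replicates each reaching 50%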;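 note: 0% = median of the neutral control wells and 100% = twice that signal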
NR0B1 inh – inhibits human nuclear receptor DAX1. HEK293 Gal4-DAX1 luciferase reporter, luminescence. inhibition, % at 6.75 µM. 340,000 tested, 0.99% active;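 active = inhibition above the mean over all tested compounds plus 3 SD, cut at about 4.2% in these data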;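 note: 0% = DAX1-transfected cells with DMSO and 100% = empty-vector control cells with DMSO; inhibition shows as a rise in luminescence from relieved DAX1 repression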
Target sequence (P51843 207-470 limits assumed): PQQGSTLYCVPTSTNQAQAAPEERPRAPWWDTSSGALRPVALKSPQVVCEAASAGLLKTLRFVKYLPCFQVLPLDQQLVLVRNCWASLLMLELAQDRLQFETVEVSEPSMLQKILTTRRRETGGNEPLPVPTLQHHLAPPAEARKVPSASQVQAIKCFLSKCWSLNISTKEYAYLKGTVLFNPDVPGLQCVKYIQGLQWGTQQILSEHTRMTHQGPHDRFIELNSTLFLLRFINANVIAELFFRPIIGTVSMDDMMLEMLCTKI
HSF1 inh – HSF1 inhibition; AID 2098; 300,000 tested, 0.77% active; NIH3T3-HGL HSE-luciferase, MG132-induced, luminescence 8 h; hits give low values; activity change, negative = inhibition, % at 7.5 µM (by protocol);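 active = more than half of replicate wells show activity change below -50%, luminescence cut by over half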;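 note: luciferase reports HSF-1 transcriptional activity via heat shock element; 0% = median of DMSO wells and -100% = zero luminescence signal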
GAA850 FXN act – increases GAA850 frataxin promoter reporter activity | HEK293 lucGAA850 FXN promoter luciferase reporter, 24 h; percent of 10 µM SAHA response | activation, % at 6 µM | 360,000 tested, 0.56% active | AID 540364;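 active = activation above the average of all compounds screened plus 3 SD, cutoff fixed separately per campaign, cut at about 7.5% in these data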;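 note: 0% = DMSO wells and 100% = 10 µM SAHA wells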
* = called active by the depositor. Shown are actives, neighbours in structure and some others; about 5.9% of the full set was active somewhere.

For O=c1c2cc(Br)ccc2nc2n1CCCCC2 the results were AHR act -5, HSP90 refold inh -3, HSF1 activator 9, NR0B1 inh 0, HSF1 inh 2 and GAA850 FXN act 4.
Screening CC(=O)C1=C(c2ccccc2)N(C(C)=O)n2c(C)nnc2S1 returned AHR act 51*, HSP90 refold inh 8, HSF1 activator -10, NR0B1 inh 0, HSF1 inh -13 and GAA850 FXN act -1.
Screening CCC1CCCCN1C(=O)c1sc2nc(C)nc(N(CC)CC)c2c1C (stereo unspecified) returned AHR act 4, HSP90 refold inh 4, HSF1 activator -38, NR0B1 inh 1, HSF1 inh -22 and GAA850 FXN act 2.
For c1ccc(CCc2ccncc2)cc1 the results were AHR act -3, HSP90 refold inh -4, HSF1 activator 56*, NR0B1 inh 1, HSF1 inh 9 and GAA850 FXN act 1.
`Cc1ccc2cc(/C=C/C(=O)c3ccco3)c(Cl)nc2c1` gave AHR act 1, HSP90 refold inh 0, HSF1 activator 119*, HSF1 inh 68 and GAA850 FXN act 6.
For Cc1cc(C)c2c(N)c3ccccc3nc2n1 the results were AHR act 23, HSP90 refold inh -4, HSF1 activator 6, NR0B1 inh -1, HSF1 inh 3 and GAA850 FXN act -4.
`COc1ccc(C2CC(=O)C3=C(C2)Nc2ncnn2C3c2ccccc2C)cc1` (stereo unspecified) gave AHR act 0, HSP90 refold inh 1, HSF1 activator -24, NR0B1 inh 0, HSF1 inh -5 and GAA850 FXN act -4.
`O=C(/C=C/c1ccc(F)cc1)Nc1ccc2[nH]c(=O)[nH]c2c1` gave AHR act 5, HSP90 refold inh -2, HSF1 activator 25, NR0B1 inh 1, HSF1 inh 13 and GAA850 FXN act 0.
CCc1ccccc1NC(=O)CN1C(=O)c2ccccc2S1(=O)=O was read as AHR act -1, HSP90 refold inh -1, HSF1 activator 9, NR0B1 inh 4.5*, HSF1 inh -8 and GAA850 FXN act -2.
Screening C[C@@H]1CN([C@@H](C)CO)C(=O)CCCn2nncc2CO[C@@H]1CN(C)S(C)(=O)=O returned NR0B1 inh 1 and GAA850 FXN act 1.
Fc1ccc(-c2nc3ccccn3c2NCc2ccc3c(c2)OCO3)cc1 was read as AHR act 33, HSP90 refold inh -6, HSF1 activator 33, NR0B1 inh -1, HSF1 inh 24 and GAA850 FXN act 2.
Screening Cc1ccc(NC(=O)c2ccc(OCC3CCCO3)cc2)nc1 (stereo unspecified) returned AHR act 6, HSF1 activator 34, NR0B1 inh 0, HSF1 inh 24 and GAA850 FXN act 3.
`O=C(Nc1ccccc1Cl)NC1(C(=O)NCCCN2CCOCC2)CCCCC1` gave AHR act 0, HSP90 refold inh 5, HSF1 activator -8, NR0B1 inh 0, HSF1 inh -8 and GAA850 FXN act 0.
For CCc1ccc(/C=N/NC(=O)c2nnn(-c3nonc3N)c2C(C)C)cc1 the results were AHR act 12, HSP90 refold inh -4, HSF1 activator -5, NR0B1 inh 0, HSF1 inh -7 and GAA850 FXN act 0.
Screening Cc1ccc2[nH]c3c(NCc4ccco4)ncnc3c2c1 returned AHR act 57*, HSP90 refold inh -2, HSF1 activator 25, NR0B1 inh -3, HSF1 inh 9 and GAA850 FXN act -2.
Screening COC(=O)CN1C(c2ccc(OC)cc2)=Nc2ccc(Cl)cc2C1c1ccccc1 (stereo unspecified) returned AHR act 11, HSP90 refold inh 8, HSF1 activator 18, NR0B1 inh 1, HSF1 inh -1 and GAA850 FXN act 4.
COC(=O)c1ccc(OC(=O)CCN2C(=O)C3CCCCC3C2=O)cc1 (stereo unspecified) was read as AHR act 2, HSP90 refold inh 2, HSF1 activator 61*, NR0B1 inh 0, HSF1 inh 25 and GAA850 FXN act -1.
`CC(=O)N1N=C2c3ccccc3CCC2C1c1cccs1` (stereo unspecified) gave AHR act 60*, HSP90 refold inh -4, HSF1 activator 13, HSF1 inh -2 and GAA850 FXN act 0.
For NC(=O)CCC(C(=O)O)N1C(=O)c2ccc(O)cc2C1=O (stereo unspecified) the results were AHR act 0, HSP90 refold inh 0, HSF1 activator -63, NR0B1 inh 1, HSF1 inh -54* and GAA850 FXN act 5.
Cc1ccc(NC(=S)N=Nc2c(O)n(C)c3ccc(S(=O)(=O)N4CCOCC4)cc23)cc1 was read as HSP90 refold inh 3, HSF1 activator 58*, NR0B1 inh 1, HSF1 inh 23 and GAA850 FXN act 0.
For O=C(CCn1c(=S)oc2ccccc21)NC1CCCCCC1 the results were AHR act -1, HSP90 refold inh -4, HSF1 activator -77, NR0B1 inh 0, HSF1 inh -71* and GAA850 FXN act -1.
Fc1ccccc1-c1nc2ccccc2[nH]1 was read as AHR act 15, HSP90 refold inh 5, HSF1 activator 38, NR0B1 inh 4.9*, HSF1 inh 22 and GAA850 FXN act 6.
For S=C(NCc1ccccc1)NCc1ccco1 the results were HSP90 refold inh -3, HSF1 activator 56*, NR0B1 inh -1, HSF1 inh 18 and GAA850 FXN act 3.
Cc1cccc(NC(=O)Cn2c(/C=C/c3ccccc3)nc3ccccc32)c1 was read as AHR act 15, HSP90 refold inh 1, HSF1 activator 55*, NR0B1 inh 1, HSF1 inh 42 and GAA850 FXN act 3.
Screening COc1ccc(C2N(C(=O)CN3CCCC3)CCCN2S(=O)(=O)c2ccccc2)cc1 (stereo unspecified) returned AHR act -1, HSP90 refold inh 4, HSF1 activator 105*, NR0B1 inh 1, HSF1 inh 52 and GAA850 FXN act 0.
For COc1ccc(OC)c(/C=C2\Oc3cc(OCC(=O)N4CCC[C@H]4C(=O)O)ccc3C2=O)c1 the results were AHR act 0, HSP90 refold inh -1, HSF1 activator -3, NR0B1 inh 4, HSF1 inh -4 and GAA850 FXN act -2.
Screening O=C(NC(=S)Nc1ccccc1Br)C1CCC1 returned AHR act 12, HSP90 refold inh -3, HSF1 activator 29, NR0B1 inh 1, HSF1 inh -3 and GAA850 FXN act 5.
COc1ccc(C(=O)Nc2cccc(C)c2)cc1 was read as AHR act 0, HSP90 refold inh 10, HSF1 activator 62*, NR0B1 inh 0, HSF1 inh 14 and GAA850 FXN act 3.
`CC(C)N(Cc1ccccc1)C(=O)COC(=O)c1c(F)cccc1F` gave AHR act -1, NR0B1 inh -1 and GAA850 FXN act 0.
`Cc1cc2cc(OCc3ccccc3)ccc2n1C` gave AHR act -4, HSP90 refold inh -3, HSF1 activator -4, NR0B1 inh 4, HSF1 inh -7 and GAA850 FXN act 3.

Compound activity as filed in PubChem.
